Molecules are shown by their SMILES. The panel holds about 83,000 compounds, 20% with a hit somewhere; the sample as a whole holds those more often.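 Method: cells in 96-well plates; compound added at one concentration; 48 h incubation; percent growth measured; values under 10 scored active.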 A number with no mark means an inactive call. Active and inactive are the calls of the source.

For one experiment, the system named is T-47D breast. Put plainly: NCI-60 one-dose screen, 48 h (100 = growth as untreated, 0 = no growth, -100 = all killed). The following applies: 10 µM unless noted.
Regarding `O=C(Nc1ccc(-n2cc(-c3ccncc3)c(-c3ccc(Cl)c(O)c3)n2)cc1)c1cc(C(F)(F)F)cc(C(F)(F)F)c1`, the growth was 47.9%.

On to `COc1ccc(C2CC(=O)c3c(O)cc(OC4OC(COC5OC(C)C(O)C(O)C5O)C(O)C(O)C4O)cc3O2)cc1O` (stereo not given), for which the growth is 121%.

As for `O=Nc1ccc(O)c2ccccc12`, the growth is -9.85% (active).

Turning to `CC(=O)N1CCN(CCNC(=O)n2cc(-c3ccncc3)c(-c3ccc(O)c(Cl)c3)n2)CC1`, the growth was 112%.

For `CC(O)CN(CCO)CCN(CCO)CC(C)O` (stereo not given), the growth was 100%.

With `COC(=O)C(Cc1cnc[nH]1)N1CC(=O)N2[C@@H](c3ccccc3)SC[C@H]2C1=O` (stereo not given in full), the growth is 108%.

As to `Cc1ccc(NCc2cn(-c3ccc(C(=O)O)cc3)nc2-c2ccc(C(=O)O)cc2)cc1`, the growth is 98.6%.

Take `O=C(c1ccccc1)c1ccccc1-c1ccccc1`: the growth is 27%.

With `CCCCCCC(C(=O)OCC)(C(=O)OCC)C1CCCCCC1`, the growth was 91.9%.

Consider `O=C1OC(c2ccc(-c3ccccc3)cc2)=C/C1=C/c1c2ccccc2cc2ccccc12`, for which the growth was 102%.

Turning to `O=C(O)c1ccc(-c2nn(-c3ccc(C(=O)O)cc3)cc2CNc2ccc(Br)cc2)cc1`, the growth is 96.6%.

With `O=C(N/N=C\c1ccc(-c2ccc(Br)cc2)o1)c1cc2oc(-c3cccc(C(F)(F)F)c3)cc2[nH]1`, the growth was 101%.

`O=C1Nc2c(c(=O)n(-c3ccccc3)c3ccccc23)C(c2ccc(Cl)cc2)N1` (stereo not given): the growth is 91.5%.

As to `O=c1c2c(c3ccccc3n1-c1ccccc1)NC(=S)NC2c1ccccc1` (stereo not given), the growth is 59.9%.

With `CCCCn1c(Cc2ccc(OC)cc2)nc2cc(OC)c(OC)cc2c1=O`, the growth is 57%.

Consider `Cc1[nH]n(C(=S)Nc2nc3cc(Cl)c(F)cc3s2)c(=O)c1N=Nc1ccc(F)c(Cl)c1`, for which the growth was 79.6%.

With `C=CCC(CCC(CC=C)C(=O)OCC)C(=O)OCC` (stereo not given), the growth is 105%.

Consider `O=[N+]([O-])c1ccc(-c2ncc(-c3ccc(O)cc3O)[nH]2)cc1`, for which the growth is 102%.

As for `COc1cc(-c2nn(-c3ccc(NC(=O)Nc4cc(C(F)(F)F)cc(C(F)(F)F)c4)cc3)cc2-c2ccncc2)ccc1Cl`, the growth is 8.74% (active).

Consider `CC(=O)Nc1nc(C)c(C(=O)NN)s1`, for which the growth is 85.9%.

Consider `C=C[C@]1(C)C=C2C(=O)[C@@]3(O)OC[C@@]4(CCCC(C)(C)C43O)C2(O)C(O)C1` (stereo not given in full), for which the growth is 20.9%.

The test system of another experiment is BT-549 breast. The description is as above. The following applies: 10 µM unless noted.
In the case of `O=C(NCCNCCO)c1cc([N+](=O)[O-])cc([N+](=O)[O-])c1O`, the growth is 121%.

For the molecule `NC(=O)c1c(Nc2ccccc2)nn2cc(-c3nc4ccccc4s3)c(N)nc12`, the growth is 102%.

On to `COC(=O)c1ccc2[nH]c(O)c(C(=Nc3ccc(N(C)C(=O)CN4CCN(C)CC4)cc3)c3ccc(OC)cc3)c2c1`, for which the growth is 22.5%.

Consider `c1ccc(C(=NNc2nc3ccccc3o2)c2ccccn2)nc1`, for which the growth is 18.7%.

Take `COC(=O)c1ccc2[nH]c(O)c(C(=Nc3ccc(N(C)C(=O)CN4CCN(C)CC4)cc3)c3ccc4c(c3)OCO4)c2c1`: the growth was 3.64% (active).

Turning to `COC(=O)c1ccc2[nH]c(O)c(C(=Nc3ccc(N(C)C(=O)CN4CCN(C)CC4)cc3)c3ccc([N+](=O)[O-])cc3)c2c1`, the growth is 49.1%.

On to `COC(=O)c1ccc2[nH]c(O)c(C(=Nc3ccc(N(C)C(=O)CN4CCN(C)CC4)cc3)c3ccc(N)cc3)c2c1`, for which the growth is 81.5%.

For the molecule `COC(=O)c1ccc(C(=Nc2ccc(N(C)C(=O)CN3CCN(C)CC3)cc2)c2c(O)[nH]c3ccc(C(=O)OC)cc23)cc1`, the growth is 45.8%.

For `Cc1ccc(C(C)C)c(OCc2ccc(C(=O)N/N=C/c3cccc(O)c3O)cc2)c1`, the growth was 36.2%.

Consider `COC(=O)c1ccc2[nH]c(O)c(C(=Nc3ccc(N(C)C(=O)CN4CCN(C)CC4)cc3)c3ccc(CCO)cc3)c2c1`, for which the growth was 20.6%.

As to `Clc1ccc(N/N=C(\c2ccccc2)c2ccccn2)nc1`, the growth is 16.7%.

`c1ccc(Nc2ncc3c(n2)-c2cccn2CC3)cc1`: the growth was 102%.

On to `CC(=O)OC1/C=C\CC/C=C\C1` (stereo not given), for which the growth was 110%.

With `CCN(CC)CCCNc1c2ccc(Cl)cc2nc2ccc(OC)cc12`, the growth was -20.4% (active).

Take `CC/C(=N\Nc1nc2ccccc2n1C)c1ccccn1`: the growth is 21%.

As to `CC(=O)OCC1O[C@@H](OC(C)=O)[C@@H](NC(=O)NS(=O)(=O)c2ccccc2)C(OC(C)=O)[C@@H]1OC(C)=O` (stereo not given in full), the growth was 102%.

With `Cc1nc2c(nnn2-c2ccccc2)c2nc(-c3ccccc3)oc(=O)c12`, the growth was 105%.

For the molecule `CCc1ccc(C(=Nc2ccc(N(C)C(=O)CN3CCN(C)CC3)cc2)c2c(O)[nH]c3ccc(C(=O)OC)cc23)cc1`, the growth was -87.9% (active).

As for `CCOC(=O)c1c2c(cn1Cc1ccccc1)-c1oncc1CC2`, the growth is 94.5%.

(Values after PubChem BioAssay (NCI).)
